MITF TRPM1 HTS – increases MITF-driven TRPM1 promoter luciferase signal; SK-MEL-5 TRPM1-promoter luciferase, 24 h; % of positive control, neutral wells = 0; activation, % at 12.5 µM; 0.75% of 300,000 active;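 active = mean activation of at least 80% with every replicate also reaching 80%; inconclusive = mean reaches 80% but some replicate falls short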;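 also: 0% = neutral control wells and 100% = parthenolide positive control wells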
SMARCA2 activ – SMARCA2 function activation, primary screen | MG213 cells, MMTV-luciferase reporter, dexamethasone, overnight | activation, % at 9.1 µM | 1% of 370,000 active; in the data active = activation above about 7.8%;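 also: 0% = vehicle wells and 100% = reference activator wells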
HSF1 inhib – HSF1 inhibition; NIH3T3-HGL HSE-luciferase, MG132-induced, luminescence 8 h; active compounds read low; activity change, negative = inhibition, % at 7.5 µM (by protocol); 0.77% of 300,000 active; AID 2098;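 active = more than half of replicate wells show activity change below -50%, luminescence cut by over half; inconclusive = some wells, but at most half, below -50%; inactive = no replicate well below -50%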;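 also: luciferase reports HSF-1 transcriptional activity via heat shock element; 0% = median of DMSO wells and -100% = zero luminescence signal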
HSF-1 act – increases HSF-1 driven luciferase reporter signal | activation, % at 9 µM | AID 504408 | 1.7% of 300,000 active | NIH3T3-HGL HSF-1 luciferase reporter, MG132, 8 h; 100% = twice DMSO control signal;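 active = mean replicate activation of at least 50% with a set share of replicates each reaching 50%; inconclusive = only one of those two conditions met; inactive = mean below 50% and too few replicates reaching it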;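 also: 0% = median of the neutral control wells and 100% = twice that signal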
esBAF inh – inhibitors of esBAF chromatin remodeling in mouse ES cells; Bmi1-luciferase knock-in reporter, 24 h; 100% = twice the neutral-well signal; 2% of 350,000 active; reporter increase, % at 12.5 µM; in the data active = activation above about 40%; inconclusive = no clear call, values can overlap the other calls;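 also: 0% = median of the plate's neutral control wells and 100% = double that signal; a rise in the Bmi1 reporter signal indicates esBAF inhibition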
Wnt act – activators of Wnt/beta-catenin signaling; Wnt/beta-catenin reporter cell assay, activator, plate reader; activation, % at 9.35 µM; 1.2% of 300,000 active; in the data active = activation above about 30%, passing the limit was not always enough; inconclusive = no clear call, values can overlap the other calls;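 also: 0% = neutral control wells and 100% = positive control wells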
* marks the source's active call; other numbers are inactive results; ? = inconclusive; · = not tested or not shown. Rows were chosen to be rich in hits. Some 4.3% of all compounds tested hit in one or more screens of this group.

SMILES | MITF TRPM1 HTS | SMARCA2 activ | HSF1 inhib | HSF-1 act | esBAF inh | Wnt act
Nc1nc2c(ncn2-c2ccccc2)c(=O)[nH]1 | -4 | -2 | · | · | · | 3
CCOC(=O)c1c(N)sc2c(O)c(Br)ccc12 | 17 | 2 | -94* | -95 | 4 | ·
O=C(CSc1ccc(-c2cccnc2)nn1)N1CCCc2ccccc21 | · | -1 | 2 | 2 | · | -1
CCN(CC)C(=O)CN(Cc1ccccc1)S(=O)(=O)c1ccc(F)cc1 | -3 | -3 | -11 | -33 | -6 | -1
NS(=O)(=O)c1ccc(N/C=C\C(=O)c2ccc(F)cc2)cc1 | 79 | 6 | 27 | 74* | · | 20
Cc1cc(Cl)ccc1NC(=O)c1ccc2c(c1)OCO2 | · | 0 | 36 | 48 | 77* | 11
Cc1c(/C=N\NC(=O)c2cccc(F)c2)cnn1C | 9 | 0 | -32 | -47 | · | 2
O=C(Nc1ccon1)c1sc2cc(Cl)ccc2c1Cl | 28 | 3 | 14 | 27 | 47* | 20
Cc1ccc(-c2cnc(C(O)c3ccc(C)cc3)[nH]2)cc1 (stereo not given) | · | 1 | · | · | 24 | 0
Clc1cc(Cl)c2nc(N3CCOCC3)sc2c1 | · | 5 | 20 | 34 | 61* | 42*
c1ccc(OCCNc2ccn3nc(-c4cccs4)cc3n2)cc1 | · | -7 | · | · | 64* | -2
Cc1cc(C(=O)c2ccc(C(C)(C)C)cc2)c(NC(=O)CCl)s1 | -12 | 0 | 44 | 94* | · | ·
O=C(N/N=C/C(Br)=C/c1ccccc1)c1ccc([N+](=O)[O-])cc1 | -2 | -1 | 47 | 59* | 0 | 6
CCN(CC)c1cc(C)c(C#N)c2nc3ccccc3n12 | -3 | -2 | -3 | -9 | -5 | 36*
N#C[C@H]1[C@H](c2ccccc2)[C@@H](CO)N1C(=O)Nc1cccc(F)c1 | · | · | · | · | 15 | ·
C[C@H](CO)N1C[C@H](C)[C@@H](CN(C)C(=O)CCCN(C)C)OCCCC[C@H](C)Oc2ccc(NS(=O)(=O)c3cccs3)cc2C1=O | · | · | · | · | -1 | ·
CCCC(=O)Nc1ccc2c(c1)C(=O)N(C)[C@@H]1CC[C@H](CC(=O)NCC3CC3)O[C@@H]1CO2 | · | · | · | · | -7 | ·
COCCCN1C(=O)c2[nH]nc(-c3ccccc3O)c2C1c1cccc(Cl)c1 (stereo not given) | -39 | -3 | 36 | 71* | · | -12
Cc1ccc2c(c1)N(CC(=O)NCCCc1ccccc1)C(=O)c1cccnc1O2 | 1 | 3 | -2 | -2 | 0 | -2
Cc1cnc(C(=O)Nc2nnc(C(C)C)s2)cn1 | · | 0 | 5 | 15 | 6 | 32*
C[C@@H]1CN([C@H](C)CO)C(=O)Cc2cc(NC(=O)Nc3ccc4c(c3)OCO4)ccc2O[C@@H]1CN(C)C(=O)Nc1ccc(F)cc1 | · | · | · | · | 5 | ·
C[C@H]1CN([C@@H](C)CO)S(=O)(=O)c2ccc(-c3ccccc3F)cc2O[C@H]1CN(C)Cc1cccnc1 | · | · | · | · | -12 | ·
COc1ccc(S(=O)(=O)N(C)C[C@H]2Oc3ccc(NC(=O)Nc4cccc5ccccc45)cc3C(=O)N([C@H](C)CO)C[C@H]2C)cc1 | · | · | · | · | -1 | ·
COc1cccc(/C(C)=N/N=C(\C)c2cccc(OC)c2)c1 | · | 1 | -9 | 5 | 70* | 11
Cc1ccc(/C=c2\s/c(=C(/C#N)C(=O)N3CCCC3)n(Cc3ccco3)c2=O)s1 | · | -3 | 50 | 90* | -11 | ·
SMILES | MITF TRPM1 HTS | SMARCA2 activ | HSF1 inhib | HSF-1 act | esBAF inh | Wnt act
Nn1c(SCc2ccc(F)cc2)nnc1-c1cccnc1 | · | -3 | 32 | 62* | · | 12
CSc1ccccc1NC(=O)COc1ccc(Cl)cc1C | 15 | 4 | 14 | 14 | · | 1
CC=Cc1ccc2n(c1=O)C[C@@H]1[C@@H](CO)[C@H](C(=O)NCc3cc(F)cc(F)c3)[C@H]2N1S(C)(=O)=O (mixture of isomers) | · | · | · | · | -5 | ·
CCNC(=O)[C@H]1[C@H](CO)[C@H]2Cn3c(ccc(C4=CCCC4)c3=O)[C@@H]1N2Cc1cccnc1 | · | · | · | · | -1 | ·
C[C@@H]1CCCCO[C@H](CN(C)S(=O)(=O)c2cccs2)[C@H](C)CN([C@H](C)CO)C(=O)c2cc(NS(=O)(=O)c3ccccc3)ccc2O1 | · | · | · | · | -2 | ·
CC(C)n1cc(/C=N/Nc2ccc(C(=O)O)cc2)c2ccccc21 | 8 | -1 | -82* | -84 | 20 | -10
O=C(CSCC(=O)N1CCOCC1)Nc1nc(-c2ccc3c(c2)OCO3)cs1 | · | 5 | 8 | -6 | 54* | 17
N#C/C(=C\c1ccc[nH]1)C(=O)Nc1ccccc1F | 19 | 2 | · | · | 71* | 33*
C[C@H](CO)N1C[C@H](C)[C@H](CN(C)Cc2ccc3c(c2)OCO3)Oc2ccc(NS(=O)(=O)c3ccc(F)cc3)cc2C1=O | · | · | · | · | 1 | ·
COc1ccc(-c2ccc3c(c2)[C@H]2[C@H](CCN2S(=O)(=O)c2ccc(OC)cc2)[C@H](CO)N3C)cc1 | · | · | · | · | -12 | ·
C(=N\Nc1nc(-c2ccccn2)nc2ccccc12)/c1ccccc1 | · | · | 111 | 160* | · | ·
COc1ccc(NC(=O)c2nn(C)c(=O)c3ccccc23)cc1S(=O)(=O)Nc1ccccc1Cl | 4 | 2 | 47 | 65* | · | 1
COC(=O)C[C@@H]1C[C@@H]2c3cc(NS(C)(=O)=O)ccc3O[C@@H]2[C@H](CO)O1 | · | · | · | · | -3 | ·
CC1(C)CC(=O)C(C=Nc2cccnc2)=C(O)C1 | 1 | -3 | 79 | 133* | 3 | -1
Cc1cc(C(=O)Cn2nnc3ccccc3c2=O)c(C)n1Cc1cccs1 | · | 2 | -2 | -4 | -38 | 35*
COc1cccc(N2C(=O)C(c3ccccc3)=C(c3nc4ccccc4s3)C2NC(C)=O)c1 (stereo not given) | -4 | 0 | 0 | -6 | -4 | 6
COc1ccc(/C(=N/Nc2ncnc3ccccc23)C(=O)O)cc1 | -1 | 4 | 21 | 6 | 59* | 21
COCC(=O)N1C[C@@H](C)[C@H](OC)CN(C)C(=O)c2ccc(NS(C)(=O)=O)cc2OC[C@H]1C | · | · | · | · | 0 | ·
Cc1noc(C)c1S(=O)(=O)N(C)C[C@@H]1Oc2ccc(NC(=O)C3CC3)cc2CC(=O)N([C@H](C)CO)C[C@@H]1C | · | · | · | · | 1 | ·
CC(=O)N(C)C[C@@H]1Oc2cc(-c3cccc(F)c3)ccc2S(=O)(=O)N([C@@H](C)CO)C[C@H]1C | · | · | · | · | -4 | ·
C#CC[N+]1(CC#Cc2ccccc2)CCCCC1 | -5 | 3 | 49 | 82* | · | -1
COc1cc(OC)cc(C(=O)NCC(=O)OCc2cc(=O)oc3cc(OC)ccc23)c1 | 6 | -3 | 0 | 13 | 3 | 1
Cc1cc(NC(=S)N(Cc2ccc(Br)cc2)Cc2ccc(C(=O)O)cc2)ccc1Cl | -7 | 3 | 49 | 58* | · | 0
COc1ccc(/C=N/N2CCOCC2)cc1OCc1ccccc1 | -1 | -1 | -8 | -5 | -8 | -4
